Experimental data from PubChem BioAssay (Tox21).
Values joined by “and” are separate entries in the source; they are usually repeats but may differ in a detail not shown here. Equal values may be shown once. Records with an inconclusive call do not appear. The source holds several records for some structures; these can differ, active in one and inactive in another. Active and inactive are the calls of the source. Unless noted, the call rests on the fitted dose curve; in most records, active means well fitted curve in the direction sought with a large enough effect in the repeat runs; inconclusive means weak or mixed curves; inactive means no such curve, though single readings can be large; an effect the other way counts as inactive or inconclusive.

Assays:
[1] = qHTS assay to identify aromatase inhibitors - cell viability counter screen (AID 743084);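 further: cells stimulated with testosterone during compound exposure; nearly all actives have a fitted effect of over 55% in size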; further: potency means the concentration at half of the fitted maximal effect
[2] = biological target: Aryl hydrocarbon receptor (Homo sapiens) (UniProt P35869); assay: qHTS assay to identify small molecule that activate the aryl hydrocarbon receptor (AhR) signaling pathway (AID 743085); further: nearly all actives have a fitted effect of over 15% in size; further: potency means the concentration at half of the fitted maximal effect;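 on activation: HG2L7.5c1 human HepG2 liver cells with stably integrated DRE-driven firefly reporter; series mostly up to about 70 µM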
Chain of Aryl hydrocarbon receptor (Homo sapiens) (P35869 whole entry, looked up): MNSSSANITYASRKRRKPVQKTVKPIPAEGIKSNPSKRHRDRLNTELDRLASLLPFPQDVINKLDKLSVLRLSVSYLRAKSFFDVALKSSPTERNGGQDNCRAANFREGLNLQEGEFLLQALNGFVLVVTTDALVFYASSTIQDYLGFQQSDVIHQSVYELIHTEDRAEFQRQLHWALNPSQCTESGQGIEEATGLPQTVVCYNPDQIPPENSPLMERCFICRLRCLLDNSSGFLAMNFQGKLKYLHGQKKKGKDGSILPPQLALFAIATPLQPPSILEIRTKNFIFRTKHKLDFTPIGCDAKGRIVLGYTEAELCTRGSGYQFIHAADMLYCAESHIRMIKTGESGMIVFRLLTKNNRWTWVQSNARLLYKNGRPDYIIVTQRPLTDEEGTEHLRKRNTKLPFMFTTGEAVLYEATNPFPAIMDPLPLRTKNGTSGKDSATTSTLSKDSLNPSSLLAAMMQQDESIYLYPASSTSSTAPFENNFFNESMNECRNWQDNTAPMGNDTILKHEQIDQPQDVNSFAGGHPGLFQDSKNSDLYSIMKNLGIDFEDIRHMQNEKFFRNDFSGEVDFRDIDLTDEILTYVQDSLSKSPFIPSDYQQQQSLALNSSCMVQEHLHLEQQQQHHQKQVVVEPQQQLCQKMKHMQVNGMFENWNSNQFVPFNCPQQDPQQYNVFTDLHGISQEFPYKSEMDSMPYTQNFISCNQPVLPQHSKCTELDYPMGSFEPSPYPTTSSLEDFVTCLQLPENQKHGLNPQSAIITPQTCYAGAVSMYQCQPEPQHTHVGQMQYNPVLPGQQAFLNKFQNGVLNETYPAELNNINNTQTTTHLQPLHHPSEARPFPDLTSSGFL
Procedure, shortened: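 Luminescence read-out: ONE-Glo reagent, 30 min at room temperature, in HG2L7.5c1 HepG2 reporter cells treated 24 h at 37C. Viability was measured beforehand by CellTiter-Fluor fluorescence after 30 min at 37C.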

[3] = qHTS assay to identify small molecule that activate the aryl hydrocarbon receptor (AhR) signaling pathway - cell viability counter screen (AID 743086);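 further: HepG2 liver cells carrying the AhR DRE luciferase reporter; series mostly up to about 70 µM; nearly all actives have a fitted effect of over 45% in size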
Procedure, shortened: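 HepG2-AhR-luc (HG2L7.5c1) cells, 4000/well, treated 24 h at 37 C with compound; viability measured as CellTiter-Fluor fluorescence after 30 min in the same wells as the luciferase read.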

[4] = biological target: Peroxisome proliferator-activated receptor gamma (Homo sapiens) (UniProt P37231); assay: qHTS assay to identify small molecule agonists of the peroxisome proliferator-activated receptor gamma (PPARg) signaling pathway (AID 743094; active means well fitted activation curve with a large enough effect in the signal ratio in the repeat runs, not every such curve was filed as active; the % refers to the signal ratio)
Chain of Peroxisome proliferator-activated receptor gamma (Homo sapiens) (P37231 whole entry, looked up): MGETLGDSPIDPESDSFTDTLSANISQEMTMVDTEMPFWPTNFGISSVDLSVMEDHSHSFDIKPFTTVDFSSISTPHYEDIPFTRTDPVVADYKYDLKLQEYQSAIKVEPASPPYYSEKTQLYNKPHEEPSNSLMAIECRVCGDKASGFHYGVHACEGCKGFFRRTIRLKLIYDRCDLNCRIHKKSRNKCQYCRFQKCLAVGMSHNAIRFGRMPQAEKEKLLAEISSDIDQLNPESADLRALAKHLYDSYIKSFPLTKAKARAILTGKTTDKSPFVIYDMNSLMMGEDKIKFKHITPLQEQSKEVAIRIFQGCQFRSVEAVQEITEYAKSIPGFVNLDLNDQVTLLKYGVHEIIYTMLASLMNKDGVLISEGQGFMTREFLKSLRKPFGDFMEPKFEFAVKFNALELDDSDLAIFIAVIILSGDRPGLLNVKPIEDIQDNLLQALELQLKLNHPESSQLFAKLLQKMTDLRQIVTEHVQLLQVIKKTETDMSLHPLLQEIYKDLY
Procedure, shortened: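 GeneBLAzer PPARg UAS-bla HEK293H cells were plated, rested 5 h, then exposed to compounds for 17 h at 37C. Beta-lactamase activity was read by LiveBLAzer B/G FRET substrate fluorescence after 1 h at room temperature.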

[5] = biological target: Peroxisome proliferator-activated receptor gamma (Homo sapiens) (UniProt P37231); assay: qHTS assay to identify small molecule antagonists of the peroxisome proliferator-activated receptor gamma (PPARg) signaling pathway (AID 743191; calls by dose curve; further: series mostly up to about 63 µM; nearly all actives have a fitted effect of over 30% in size)
Procedure, shortened: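 GeneBLAzer PPARg UAS-bla HEK293H cells, 5 h post-plating, exposed to compounds 17 h at 37C. LiveBLAzer B/G FRET substrate added for 1 h at room temperature; beta-lactamase reporter read by fluorescence intensity.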

[6] = qHTS assay to identify small molecule antagonists of the peroxisome proliferator-activated receptor gamma (PPARg) signaling pathway - cell viability counter screen (AID 743194); details: Potency: co-treated with 50 nM rosiglitazone; further: nearly all actives have a fitted effect of over 55% in size
Procedure, shortened: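 Cytotoxicity counter screen in PPARg-bla HEK293H cells, same wells as reporter assay. Compounds plus 50 nM rosiglitazone (final) for 17 h at 37 C, then viability read by CellTiter-Glo luminescence.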

[7] = qHTS assay for small molecule agonists of the antioxidant response element (ARE) signaling pathway (AID 743202; active means well fitted activation curve with a large enough effect in the signal ratio in the repeat runs, not every such curve was filed as active; the % refers to the signal ratio; further: potency means the concentration at half of the fitted maximal effect)
Procedure, shortened: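 ARE-bla HepG2 cells (beta-lactamase reporter under the antioxidant response element), plated 5 hours, then exposed to compounds 16 hours at 37 C. LiveBLAzer B/G FRET substrate added for 2 hours at room temperature; fluorescence intensity read.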

[8] = qHTS assay for small molecule agonists of the antioxidant response element (ARE) signaling pathway - cell viability counter screen (AID 743203; calls by dose curve; further: nearly all actives have a fitted effect of over 55% in size)
Procedure, shortened: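 ARE-bla HepG2 cells were plated, rested 5 h at 37C/5% CO2, then exposed to compounds in DMSO for 16 h. Viability was read as CellTiter-Glo luminescence after 30 min at room temperature, in the same wells as the ARE screen.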

[9] = qHTS assay for small molecule activators of the heat shock response signaling pathway - cell viability counter screen (AID 743209); further: nearly all actives have a fitted effect of over 50% in size
Procedure, shortened: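 HSE-bla HeLa cells plated overnight, then exposed to Tox21 compounds (23 nL in DMSO) for 5 h at 37 C. After the bla reporter read, CellTiter-Glo was added in the same wells and luminescence read after 30 min at room temperature.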

[10] = qHTS assay for small molecule activators of the heat shock response signaling pathway (AID 743210; active means well fitted activation curve with a large enough effect in the signal ratio in the repeat runs, with a control signal flat, not every such curve was filed as active; the % refers to the signal ratio; further: series mostly up to about 63 µM)
Procedure, shortened: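 HSE-bla HeLa cells (beta-lactamase reporter under heat shock response elements), plated overnight, then exposed to compounds 5 h at 37 C; LiveBLAzer B/G FRET substrate added, 2.5 h at room temperature, fluorescence intensity read.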

[11] = qHTS assay to identify small molecule agonists of the peroxisome proliferator-activated receptor delta (PPARd) signaling pathway - cell viability counter screen (AID 743211); further: nearly all actives have a fitted effect of over 55% in size
Procedure, shortened: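 Read-out: CellTiter-Glo luminescence, 30 min RT, measured in the same wells as the beta-lactamase reporter. Cells: GeneBLAzer PPAR delta UAS-bla HEK293H, 3000 cells/well, compound exposure 17 h at 37C.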

[12] = biological target: Peroxisome proliferator-activated receptor delta (Homo sapiens) (UniProt Q03181); assay: qHTS assay to identify small molecule agonists of the peroxisome proliferator-activated receptor delta (PPARd) signaling pathway (AID 743212; calls by dose curve)
Chain of Peroxisome proliferator-activated receptor delta (Homo sapiens) (Q03181 whole entry, looked up): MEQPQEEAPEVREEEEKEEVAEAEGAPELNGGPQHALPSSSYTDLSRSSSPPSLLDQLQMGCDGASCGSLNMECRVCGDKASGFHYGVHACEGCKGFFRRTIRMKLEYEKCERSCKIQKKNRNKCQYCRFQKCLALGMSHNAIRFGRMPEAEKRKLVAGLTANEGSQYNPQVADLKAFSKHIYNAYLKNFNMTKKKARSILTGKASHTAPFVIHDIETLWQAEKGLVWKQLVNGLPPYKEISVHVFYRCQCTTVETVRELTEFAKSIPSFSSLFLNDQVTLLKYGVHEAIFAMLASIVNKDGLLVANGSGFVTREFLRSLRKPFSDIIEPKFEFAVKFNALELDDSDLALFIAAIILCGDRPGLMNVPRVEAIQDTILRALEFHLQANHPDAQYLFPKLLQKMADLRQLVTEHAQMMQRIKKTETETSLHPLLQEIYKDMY
Procedure, shortened: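 GeneBLAzer UAS-bla HEK293H cells carrying a PPARδ construct were exposed to compounds at 37 °C. Beta-lactamase activity was read by FRET fluorescence after 2 h at room temperature with LiveBLAzer B/G substrate.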

[13] = qHTS assay to identify small molecule antagonists of the peroxisome proliferator-activated receptor delta (PPARd) signaling pathway - cell viability counter screen (AID 743213); further: nearly all actives have a fitted effect of over 50% in size
Procedure, shortened: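 PPARd-bla HEK293H cells were treated with compounds plus agonist L165041 (300 nM final) for 17 h at 37 C. Viability was then read in the same wells by CellTiter-Glo luminescence after 30 min at room temperature.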

[14] = biological target: Peroxisome proliferator-activated receptor delta (Homo sapiens) (UniProt Q03181); assay: qHTS assay to identify small molecule antagonists of the peroxisome proliferator-activated receptor delta (PPARd) signaling pathway (AID 743215; active means well fitted inhibition curve with a large enough effect in the signal ratio in the repeat runs, not every such curve was filed as active; the % refers to the signal ratio;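 further: cells stimulated with agonist L165041 at 300 nM final during compound exposure; series mostly up to about 62 µM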)
Procedure, shortened: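 PPARd-bla HEK293H cells (UAS-bla reporter) preincubated 5 h, then given compound plus 300 nM final L165041 agonist for 17 h at 37 C. Beta-lactamase activity read by LiveBLAzer B/G FRET substrate fluorescence after 2 h at room temperature.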

[15] = biological target: Bile acid receptor (Homo sapiens) (UniProt Q96RI1); assay: qHTS assay to identify small molecule antagonists of the farnesoid-X-receptor (FXR) signaling pathway (AID 743217; active means well fitted inhibition curve with a large enough effect in the signal ratio in the repeat runs, not every such curve was filed as active; the % refers to the signal ratio)
Chain of Bile acid receptor (Homo sapiens) (Q96RI1 whole entry, looked up): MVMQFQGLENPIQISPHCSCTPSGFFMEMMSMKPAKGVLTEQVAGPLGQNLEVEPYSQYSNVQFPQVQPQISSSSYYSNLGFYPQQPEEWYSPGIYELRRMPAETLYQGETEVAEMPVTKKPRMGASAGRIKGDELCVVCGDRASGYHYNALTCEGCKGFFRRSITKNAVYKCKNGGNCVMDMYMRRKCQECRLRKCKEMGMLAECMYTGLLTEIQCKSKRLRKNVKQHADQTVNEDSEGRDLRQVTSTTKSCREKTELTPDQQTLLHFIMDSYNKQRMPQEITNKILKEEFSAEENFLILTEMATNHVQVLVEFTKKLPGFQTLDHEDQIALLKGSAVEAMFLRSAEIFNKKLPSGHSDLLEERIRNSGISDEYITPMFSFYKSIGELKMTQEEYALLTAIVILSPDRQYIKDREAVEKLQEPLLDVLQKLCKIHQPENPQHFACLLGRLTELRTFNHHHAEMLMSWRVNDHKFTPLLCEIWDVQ
Procedure, shortened: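 FXR-UAS-bla HEK 293T cells (beta-lactamase reporter) given compound plus chenodeoxycholic acid (50 uM final), 16 h at 37C. LiveBLAzer B/G FRET substrate added for 2 h at room temperature; fluorescence read.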

[16] = qHTS assay to identify small molecule agonists of the farnesoid-X-receptor (FXR) signaling pathway - cell viability counter screen (AID 743218); further: nearly all actives have a fitted effect of over 45% in size
Procedure, shortened: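 FXR-UAS-bla HEK 293T cells exposed to compounds for 16 h at 37C. Cytotoxicity read in the same wells by CellTiter-Glo luminescence after 30 min at room temperature, following the beta-lactamase FRET read.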

[17] = biological target: Bile acid receptor (Homo sapiens) (UniProt Q96RI1); assay: qHTS assay to identify small molecule agonists of the farnesoid-X-receptor (FXR) signaling pathway (AID 743220; active means well fitted activation curve with a large enough effect in the signal ratio in the repeat runs, not every such curve was filed as active; the % refers to the signal ratio)
Procedure, shortened: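 Beta-lactamase reporter under UAS control in GeneBLAzer FXR HEK 293T cells (5000/well) measured with LiveBLAzer FRET substrate after 2 h at room temperature. Compound exposure lasted 16 h at 37C.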

[18] = qHTS assay to identify small molecule antagonists of the farnesoid-X-receptor (FXR) signaling pathway - cell viability counter screen (AID 743221; active means well fitted cell-killing curve with a large enough effect in the repeat runs, not every such curve was filed as active; further: nearly all actives have a fitted effect of over 50% in size)
Procedure, shortened: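 HEK 293T FXR-bla cells, 5 h pre-incubation; compound + CDCA 50 uM final, 16 h, 37 C; beta-lactamase FRET read first, then CellTiter-Glo luminescence, 30 min RT.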

[19] = biological target: Vitamin D3 receptor (Homo sapiens) (UniProt P11473); assay: qHTS assay to identify small molecule agonists of the vitamin D receptor (VDR) signaling pathway (AID 743222; calls by dose curve)
Chain of Vitamin D3 receptor (Homo sapiens) (P11473 whole entry, looked up): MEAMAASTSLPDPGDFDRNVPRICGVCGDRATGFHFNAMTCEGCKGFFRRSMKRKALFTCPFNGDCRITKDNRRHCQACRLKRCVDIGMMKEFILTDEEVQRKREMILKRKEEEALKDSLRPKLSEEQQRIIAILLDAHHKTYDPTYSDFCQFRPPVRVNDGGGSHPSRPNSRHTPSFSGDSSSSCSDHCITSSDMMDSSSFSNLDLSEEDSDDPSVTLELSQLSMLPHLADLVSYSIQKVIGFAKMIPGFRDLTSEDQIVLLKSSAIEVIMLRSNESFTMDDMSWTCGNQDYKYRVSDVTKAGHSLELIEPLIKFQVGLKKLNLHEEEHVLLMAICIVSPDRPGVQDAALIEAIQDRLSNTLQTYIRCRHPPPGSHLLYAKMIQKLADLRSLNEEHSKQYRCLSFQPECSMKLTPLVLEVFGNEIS
Procedure, shortened: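 VDR-bla cells plated 4 h at 37 C, then exposed to compounds for 16 h at 37 C. Beta-lactamase reporter activity measured by fluorescence after 2 h room-temperature loading with LiveBLAzer B/G FRET substrate.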

[20] = biological target: Vitamin D3 receptor (Homo sapiens) (UniProt P11473); assay: qHTS assay to identify small molecule antagonists of the vitamin D receptor (VDR) signaling pathway (AID 743223; active means well fitted inhibition curve with a large enough effect in the signal ratio in the repeat runs, not every such curve was filed as active; the % refers to the signal ratio)
Procedure, shortened: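 Beta-lactamase reporter read-out: FRET substrate fluorescence after 2 h at room temperature, following 16 h exposure of VDR-bla cells to test compound plus 3 nM (final) 1alpha,25-dihydroxyvitamin D3 agonist at 37C.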

Measured: Potency

CCOP(=O)(O)C(N)=O
inactive: all assays above

CCCCOC(=O)CCC(=O)OCCCC
not listed: [12] | [14] | [15] | [17] | [19] | [20]
inactive: all other assays above

CCCC[P+](CC)(CCCC)CCCC (tested in a mixture with another compound)
not listed: [8] | [12] | [14] | [15] | [17]
inactive: all other assays above

C=CCOCC1CO1 (configuration not stated)
not listed: [12] | [14] | [15] | [19]
inactive: all other assays above

Nc1cccc2ccccc12
active: [2] 27.5 µM and 27.3 µM
not listed: [15] | [17] | [19] | [20]
inactive: all other assays above

Cc1ccc(N)c(C)c1
not listed: [5]
inactive: all other assays above

C=C(C)C(=O)OCCCCOC(=O)C(=C)C
not listed: [5] | [12] | [15] | [17] | [19] | [20]
inactive: all other assays above

CCC1(CC)C(=O)NC(=O)NC1=O
not listed: [7] | [15] | [17] | [19]
inactive: all other assays above

CN[C@@H](C)[C@H](O)c1ccccc1
not listed: [8] | [11] | [16]
inactive: all other assays above

SCc1ccccc1
not listed: [5] | [10] | [19]
inactive: all other assays above

OC[P+](CO)(CO)CO
61.8 µM (active) and inactive: [1]
active: [7] 12.3 µM and 8.63 µM
not listed: [5] | [12] | [14] | [15] | [17]
inactive: all other assays above

N#CC(C#N)=Cc1ccc(O)c(O)c1
not listed: [6] | [7] | [8] | [15] | [17] | [19]
inactive: all other assays above

N#CC1(N=NC2(C#N)CCCCC2)CCCCC1
not listed: [7] | [10] | [12] | [14] | [15] | [17] | [19]
inactive: all other assays above

O=C(Cc1ccccc1)OCCc1ccccc1
not listed: [5] | [15] | [17] | [20]
inactive: all other assays above

NNCCO
not listed: [5] | [12] | [13] | [14] | [16] | [19] | [20]
inactive: all other assays above

CN1CC[C@]23c4c5ccc(O)c4O[C@H]2[C@@H](O)C=C[C@H]3[C@H]1C5
not listed: [8] | [10] | [12] | [14] | [15] | [17]
inactive: all other assays above

Clc1ccccc1
not listed: [5] | [13] | [14] | [15] | [17] | [19] | [20]
inactive: all other assays above

C[N+]1(CCC(C(N)=O)(c2ccccc2)c2ccccc2)CCCCC1
not listed: [5] | [12] | [13] | [19] | [20]
inactive: all other assays above
